Laboratory results as given in PubChem BioAssay (EPA / NIEHS).
Calls of active or inactive are those of the source. Rule for the calls: active = hit-call score of the fitted dose curve at least 0.9, where 1 is the maximum; inactive = score below 0.9.

Assay: APR_HepG2_P-H2AX_24hr: Apredica 24-hour HepG2 Assay for H2AX Phosphorylation (AID 2282920)
Settings: high-content imaging, actives raise or lower the signal
Method in brief: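 HepG2 cells dosed 24 h at 0.39–200 uM (10 points, duplicate, 0.5% DMSO final). Formaldehyde-fixed and permeabilized, then immunostained for phospho-H2A.x with Hoechst. Fluorescence quantified by high-content imaging, fitted bidirectionally versus DMSO.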
With `N#CN=C1SCCN1Cc1ccc(Cl)nc1` the outcome was “inactive”. In the case of `CCCC(=NOCC)C1=C(O)CC(CC(C)SCC)CC1=O` (configuration not stated), the outcome is reported as “inactive”. For `CC1(C)CCC(=Cc2ccc(Cl)cc2)C1(O)Cn1cncn1` (configuration not stated), the outcome was “inactive”. For `Cc1cc(C)nc(Nc2ccccc2)n1`, the outcome was “inactive”. In the case of `CCOc1nc(C(Cl)(Cl)Cl)ns1`, the outcome is reported as “inactive”. For `CC(C)Nc1nc(Cl)nc(NC(C)C)n1`, the outcome was “inactive”. With `O=c1n(Cl)c(=O)n(Cl)c(=O)n1Cl` the outcome was “inactive”. With `CCCN(CC)CC1COC2(CCC(C(C)(C)C)CC2)O1` (configuration not stated) the outcome was “inactive”. For `Cc1nc(N(C)C)nc(OC(=O)N(C)C)c1C`, the outcome was “inactive”. In the case of `Clc1nc(Cl)nc(Nc2ccccc2Cl)n1`, the outcome is reported as “inactive”. With `CS(=O)(=O)c1ccc(C(=O)C2C(=O)CCCC2=O)c([N+](=O)[O-])c1` the outcome was “inactive”. In the case of `Nc1c(Cl)c(F)nc(OCC(=O)O)c1Cl`, the outcome is reported as “inactive”. With `CCN(CC)c1nc(C)cc(OP(=S)(OC)OC)n1` the outcome was “inactive”. For `CCCCC(O)(Cn1cncn1)c1ccc(Cl)cc1Cl` (configuration not stated), the AC50 was 109 µM (active). For `COc1ccc(-c2ccccc2)cc1NNC(=O)OC(C)C`, the outcome was “inactive”. For `CSC(=O)c1c(C(F)F)nc(C(F)(F)F)c(C(=O)SC)c1CC(C)C`, the outcome was “inactive”. In the case of `CCOC(=O)C(C)OC(=O)c1cc(Oc2ccc(C(F)(F)F)cc2Cl)ccc1[N+](=O)[O-]` (configuration not stated), the outcome is reported as “inactive”. In the case of `O=P(O)(O)CCCl`, the outcome is reported as “inactive”. In the case of `COCC(C)N(C(=O)CCl)c1c(C)csc1C` (configuration not stated), the AC50 is reported as 86.4 µM (active). In the case of `COC(=O)c1c(C(F)F)nc(C(F)(F)F)c(C2=NCCS2)c1CC(C)C`, the outcome is reported as “inactive”. With `CCN(CC)C(=O)C(C)Oc1cccc2ccccc12` (configuration not stated) the outcome was “inactive”. For `CNC(=O)N(C)c1nnc(C(C)(C)C)s1`, the outcome was “inactive”. With `CCOP(=O)(OCC)Oc1nc(Cl)c(Cl)cc1Cl` the outcome was “inactive”. With `CC(C)C1(C)N=C(c2ncccc2C(=O)O)NC1=O` (configuration not stated) the outcome was “inactive”. For `CC(C)N1C(=O)c2ccccc2NS1(=O)=O`, the outcome was “inactive”. With `COC(=O)NC(=S)Nc1ccccc1NC(=S)NC(=O)OC` the outcome was “inactive”. With `CC(C)(C)C(=O)C(Oc1ccc(Cl)cc1)n1cncn1` (configuration not stated) the outcome was “inactive”. With `CCC(C)n1c(=O)[nH]c(C)c(Br)c1=O` (configuration not stated) the outcome was “inactive”. With `CCNP(=S)(OC)O/C(C)=C/C(=O)OC(C)C` (configuration not stated) the outcome was “inactive”. For `CC(C)NC(=O)N1CC(=O)N(c2cc(Cl)cc(Cl)c2)C1=O`, the outcome was “inactive”. For `CCCCOCN(C(=O)CCl)c1c(CC)cccc1CC`, the outcome was “inactive”. For `O=C(O)c1c(Cl)ccc2cc(Cl)cnc12`, the outcome was “inactive”. With `CO/N=C(/C1=NOCCO1)c1ccccc1Oc1ncnc(Oc2ccccc2Cl)c1F` the outcome was “inactive”. For `CC1(C)C(C=C(Cl)Cl)C1C(=O)OC(C#N)c1cccc(Oc2ccccc2)c1` (configuration not stated), the outcome was “inactive”. In the case of `Nc1c(Cl)c(Cl)nc(C(=O)O)c1Cl`, the outcome is reported as “inactive”. For `CC1(C)CON(Cc2ccccc2Cl)C1=O`, the outcome was “inactive”.

Assay: APR_HepG2_StressKinase_72hr: Apredica 72-hour HepG2 Assay for Stress Kinase (AID 2282921)
Settings: HepG2 stress kinase (phospho-c-Jun) imaging, actives raise or lower the signal
Method in brief: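 Stress kinase signal is phospho-c-Jun immunofluorescence (1:500 primary, Cy3 secondary) in fixed, permeabilized human HepG2 cells imaged at 20x. Exposure lasted 72 hr over ten concentrations from 0.39 to 200 uM, 0.5% DMSO, in duplicate. Bidirectional fit versus DMSO.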
With `N#CN=C1SCCN1Cc1ccc(Cl)nc1` the outcome was “inactive”. For `CCCC(=NOCC)C1=C(O)CC(CC(C)SCC)CC1=O` (configuration not stated), the outcome was “inactive”. In the case of `CC1(C)CCC(=Cc2ccc(Cl)cc2)C1(O)Cn1cncn1` (configuration not stated), the outcome is reported as “inactive”. In the case of `Cc1cc(C)nc(Nc2ccccc2)n1`, the outcome is reported as “inactive”. For `CCOc1nc(C(Cl)(Cl)Cl)ns1`, the outcome was “inactive”. With `CC(C)Nc1nc(Cl)nc(NC(C)C)n1` the outcome was “inactive”. In the case of `O=c1n(Cl)c(=O)n(Cl)c(=O)n1Cl`, the outcome is reported as “inactive”. In the case of `CCCN(CC)CC1COC2(CCC(C(C)(C)C)CC2)O1` (configuration not stated), the outcome is reported as “inactive”. In the case of `Cc1nc(N(C)C)nc(OC(=O)N(C)C)c1C`, the outcome is reported as “inactive”. In the case of `Clc1nc(Cl)nc(Nc2ccccc2Cl)n1`, the outcome is reported as “inactive”. For `CS(=O)(=O)c1ccc(C(=O)C2C(=O)CCCC2=O)c([N+](=O)[O-])c1`, the outcome was “inactive”. In the case of `Nc1c(Cl)c(F)nc(OCC(=O)O)c1Cl`, the outcome is reported as “inactive”. With `CCN(CC)c1nc(C)cc(OP(=S)(OC)OC)n1` the outcome was “inactive”. For `CCCCC(O)(Cn1cncn1)c1ccc(Cl)cc1Cl` (configuration not stated), the AC50 was 122 µM (active). In the case of `COc1ccc(-c2ccccc2)cc1NNC(=O)OC(C)C`, the outcome is reported as “inactive”. With `CSC(=O)c1c(C(F)F)nc(C(F)(F)F)c(C(=O)SC)c1CC(C)C` the outcome was “inactive”. In the case of `CCOC(=O)C(C)OC(=O)c1cc(Oc2ccc(C(F)(F)F)cc2Cl)ccc1[N+](=O)[O-]` (configuration not stated), the outcome is reported as “inactive”. With `O=P(O)(O)CCCl` the outcome was “inactive”. For `COCC(C)N(C(=O)CCl)c1c(C)csc1C` (configuration not stated), the outcome was “inactive”. In the case of `COC(=O)c1c(C(F)F)nc(C(F)(F)F)c(C2=NCCS2)c1CC(C)C`, the outcome is reported as “inactive”. For `CCN(CC)C(=O)C(C)Oc1cccc2ccccc12` (configuration not stated), the outcome was “inactive”. In the case of `CNC(=O)N(C)c1nnc(C(C)(C)C)s1`, the outcome is reported as “inactive”. In the case of `CCOP(=O)(OCC)Oc1nc(Cl)c(Cl)cc1Cl`, the outcome is reported as “inactive”. In the case of `CC(C)C1(C)N=C(c2ncccc2C(=O)O)NC1=O` (configuration not stated), the outcome is reported as “inactive”. With `CC(C)N1C(=O)c2ccccc2NS1(=O)=O` the outcome was “inactive”. In the case of `COC(=O)NC(=S)Nc1ccccc1NC(=S)NC(=O)OC`, the outcome is reported as “inactive”. With `CC(C)(C)C(=O)C(Oc1ccc(Cl)cc1)n1cncn1` (configuration not stated) the outcome was “inactive”. With `CCC(C)n1c(=O)[nH]c(C)c(Br)c1=O` (configuration not stated) the outcome was “inactive”. In the case of `CCNP(=S)(OC)O/C(C)=C/C(=O)OC(C)C` (configuration not stated), the outcome is reported as “inactive”. With `CC(C)NC(=O)N1CC(=O)N(c2cc(Cl)cc(Cl)c2)C1=O` the outcome was “inactive”. In the case of `CCCCOCN(C(=O)CCl)c1c(CC)cccc1CC`, the AC50 is reported as 13.2 µM (active). For `O=C(O)c1c(Cl)ccc2cc(Cl)cnc12`, the outcome was “inactive”. For `CO/N=C(/C1=NOCCO1)c1ccccc1Oc1ncnc(Oc2ccccc2Cl)c1F`, the outcome was “inactive”. In the case of `CC1(C)C(C=C(Cl)Cl)C1C(=O)OC(C#N)c1cccc(Oc2ccccc2)c1` (configuration not stated), the outcome is reported as “inactive”. With `Nc1c(Cl)c(Cl)nc(C(=O)O)c1Cl` the outcome was “inactive”. For `CC1(C)CON(Cc2ccccc2Cl)C1=O`, the outcome was “inactive”.
